Bioassay records (PubChem)
Shown are actives, neighbours in structure and some others; about 6.2% of the full set was active somewhere.
HCMV inh: inhibitors of human cytomegalovirus; HFF cells, HCMV-luciferase reporter, 72 h; hits give low values; actives 4.5% (n = 410,000); activity change, negative = inhibition, % at 57.5 µM; in the data active = activity change below about -60%; inconclusive = no clear call, values can overlap the other calls; inactive = above about -39%
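Screen run at 2 compound doses on HFFs infected with reporter HCMV, MOI 1 PFU/cell. Luciferase activity from cell lysates at 72 h post infection gave inhibition relative to buffer-only and Salinomycin wells.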
Lassa entry inh: Lassa virus entry inhibition | Lassa virus pseudotype entry inhibition, cell reporter | actives 1.2% (n = 300,000) | AID 540256 | Potency, µM (highest dose often 37.9 µM), for the others: top-dose activity change, negative = inhibition, hits mostly inhibitors; calls by dose curve; tested in HEK293 cells; also: potency is read from the fitted curve at half-maximal effect; nearly all actives have a fitted effect of over 50% in size
MARV entry inh: inhibitors of Marburg virus binding or cell entry; actives 1.8% (n = 300,000); Marburg virus pseudotyped entry inhibition, cell reporter; Potency, µM (highest dose often 37.8 µM), inactives show at the top dose activity change, negative = inhibition, hits mostly inhibitors; calls by dose curve; tested in HEK293 cells; also: potency is read from the fitted curve at half-maximal effect
FMDV inh: antivirals against foot and mouth disease virus | FMDV antiviral cell-based qHTS | Potency, µM (highest dose often 57.9 µM), inactives show at the top dose activity change, negative = inhibition, hits mostly inhibitors | actives 1.2% (n = 410,000) | AID 1159524; calls by dose curve; tested in HEK293T cells; also: read-out not given here; potency is read from the fitted curve at half-maximal effect; nearly all actives have a fitted effect of over 45% in size
The depositor's hits bear a star; ? = inconclusive; . = no result given; [ ] = another dose, or the depositor's remark. % is scaled to controls: 0 for no effect and ±100 for the full control effect.

SMILES | HCMV inh | Lassa entry inh | MARV entry inh | FMDV inh
COc1cccc(/C=C2\SC(=S)N(CCC(=O)N3CCCCC3CCO)C2=O)c1 (stereo not given) | -98* | . | . | -5%
COc1ccc(NC(=O)c2cc([N+](=O)[O-])ccc2N2CCNCC2)cc1 | -32 | 18% | -26%[46.1 µM] | -10%
COc1cc(Cl)c(C)cc1NC(=O)c1cc2ccc3cccnc3c2[nH]1 | 110 | -9%[46.1 µM] | . | 12%
COc1ccc(-c2c[n+]3c4n2CCCCC4=C(c2ccc(Br)cc2)C3)cc1 | -100* | -85% | ? | -7%
CCc1cc2c3c(c1)C1(C(=O)N3C(C)(C)CC2C)C(C#N)=C(N)N2C(=C1C#N)Nc1ccccc12 (stereo not given) | ? | 13µM* | ? | ?
CCN1/C(=C/c2ccc3cc(C)cc(C)c3[n+]2CC)Sc2cc(C)ccc21 | -100* | . | . | ?
Cc1ccccc1-c1ccc2ncnc(NCCN3CCOCC3)c2c1 | . | . | . | -28%
O=C(Nc1cccc(Cl)c1)Nc1ccc2c(c1)C(=O)OC2 | ? | 0% | -4% | 5%
COC(C(=O)Nc1ccc(F)cc1)c1ccccc1 (stereo not given) | -13 | 0% | -20% | 19%
CC(C)c1ccc(NC(=O)Cn2c(=O)n(CC3CCC(C(=O)NCCc4ccccc4)CC3)c(=O)c3ccccc32)cc1 (stereo not given) | 35 | 3%[46.1 µM] | 0%[46.1 µM] | -12%
CC1=NN(c2ccccc2)C(=O)/C1=C\C=C\c1ccccc1 | -98* | ? | ? | 22µM*
COc1ccc(CCNC(=O)C(=O)NCC2OCCCN2S(=O)(=O)c2cc(C)ccc2C)cc1 (stereo not given) | -67* | -11% | -29% | ?
COc1ccc(-c2c(C)nn3c(N4CCN(c5cc(Cl)ccc5C)CC4)cc(C)nc23)cc1OC | -31 | -1%[46.1 µM] | -2%[46.1 µM] | -4%
COc1cccc(NC(=O)CC(=O)c2ccc([N+](=O)[O-])cc2)c1 | 86 | . | . | 19%
Cc1ccc(S(=O)(=O)CCC(O)c2ccc(Cl)cc2)cc1 (stereo not given) | -102* | . | . | -17%
COc1cccc([C@H]2/C(=C(\O)c3ccc(OC)c(OC)c3)C(=O)C(=O)N2c2cc(C)on2)c1 | . | . | -12%[46.1 µM] | .
CC1CN(S(=O)(=O)c2ccc(NC(=O)c3cc(-c4ccccc4O)n[nH]3)cc2)CC(C)O1 (stereo not given) | -98* | 21µM* | 12µM* | ?
O=C(c1cc(S(=O)(=O)N2CCN(c3ccccc3)CC2)ccc1Cl)N1CCCC(C(F)(F)F)C1 (stereo not given) | -82* | ? | ? | ?
COc1cc(C)c(CN2C[C@H](Sc3nc4ccccc4[nH]3)C[C@H]2C(=O)N(C)C)cc1C | . | . | . | -12%
Cc1nn(-c2ccccc2)c(C)c1/C=N/NC(=O)c1cc(-c2cccc3ccccc23)n[nH]1 | -3 | ? | ? | -18%
N=C(N)SCc1cn(-c2ccccc2)nc1-c1ccc(Br)cc1 | -87* | ? | ? | 20µM*
c1ccc2c(c1)CCN(c1nc3cc4c(cc3s1)OCCO4)C2 | -90* | 4.6µM* | ? | 7.9µM*
COc1ccc(CNC(=O)CCCN2C(=O)CSc3c2c(C)nn3-c2ccccc2)cc1 | -3 | -19%[46.1 µM] | . | ?
COc1ccc(/C=N/NC(=S)NCc2ccccc2)cc1OC | 25 | ? | 23% | -13%
O=C(Cn1ncc2c1-c1ccccc1OC2)N1CCc2ccccc21 | -1 | -6% | 1% | -26%
SMILES | HCMV inh | Lassa entry inh | MARV entry inh | FMDV inh
CCC(C)n1c(=N)c(S(=O)(=O)c2ccc(C)cc2)cc2c(=O)n3cc(C)ccc3nc21 (stereo not given) | 3 | 13%[46.1 µM] | 1%[46.1 µM] | -13%
O=C(CCCN1C(=O)/C(=C/c2cccs2)SC1=S)NNC(=O)c1cccnc1 | ? | . | . | 2%
COc1ccccc1N(C)S(=O)(=O)c1ccc(C(=O)Nc2cccc(S(=O)(=O)N3CCOCC3)c2)cc1 | ? | . | . | 25µM*
CCOC(=O)/C(=N\Nc1ccccc1[N+](=O)[O-])c1csc(N)n1 | -65* | . | . | -31%
O=S(=O)(Nc1ccc(N2CCCCC2)cc1)c1ccc(F)cc1 | -61* | . | . | -9%
CCN1CCN(c2ncnc3c2cnn3-c2cccc(C)c2)CC1 | 0 | ? | . | 24%
CCN(CC)CC#CCC(O)(c1ccccc1)c1ccc(Br)cc1 (stereo not given) | -62* | ? | 23µM* | -21%
CCCN1CCN(CCCNC(=O)c2cc3c(=O)[nH]c4ccc(C)cc4c3s2)CC1 | -101* | -19% | ? | -19%
COc1ccc(CNc2nc(NCc3ccc(OC)cc3)n(C(=O)c3ccccc3[N+](=O)[O-])n2)cc1 | -31 | 4.1µM* | 5% | 21%
Cc1ccc2oc(=O)c3cc(C(=O)N(Cc4ccccc4)C(C)C)sc3c2c1 | -105* | ? | -1%[46.1 µM] | -29%
CC(C)(C)Nc1ncnc2sc(-c3ccccc3)cc12 | -73* | . | . | ?
COc1ccc(C=NNC(=S)Nc2ccc(F)cc2)cc1OC | -61* | ? | ? | -6%
O=C1C(Cl)=C(Cl)C(=O)C(Cl)=C1Cl | . | . | . | -28%
COc1cccc(C(NC(C)=O)c2nc(-c3ccoc3)cs2)c1 (stereo not given) | 5 | . | . | -11%
Cc1nc2ccc(NS(=O)(=O)c3ccc(C)c(C)c3)cc2s1 | -88* | -12% | ? | -1%
CC(C)C(C)NC(=O)CN1C(=O)NC2(CCCCCC2)C1=O (stereo not given) | -28 | 13%[46.1 µM] | 0%[46.1 µM] | 22%
COc1cc(O)ccc1-c1nc2ccc(Br)cn2c1Nc1ccccc1C | 14 | ? | ? | ?
COc1cc(CNc2ccc(C(=O)O)cc2)cc(Br)c1OCC(=O)NC(C)(C)C | -13 | 11% | 2% | -15%
CC(Sc1ncnc2c1cnn2-c1ccccc1)C(=O)NCC1CCCO1 (stereo not given) | -3 | . | . | -4%
CCn1cnc2c(Nc3cccc(Cl)c3)nc(C#N)nc21 | 60 | . | . | 3%
Oc1cccc(Nc2nccc3[nH]c(-c4ccccc4)cc23)c1 | -7 | . | . | .
CN(Cc1ccccc1)C(NC(=O)c1ccccc1)C(Cl)(Cl)Cl (stereo not given) | -30 | 21µM* | -28% | -21%
O=C(NCc1nc2ccccc2[nH]1)C1=C[C@H](c2csc3ccccc23)C[C@H](OCc2ccc(CO)cc2)O1 | -62* | . | . | -19%
CCN(CC)C(=O)c1cccc(-c2csc(C(C)(O)c3ccc(OC)cc3)n2)c1 (stereo not given) | ? | . | . | -29%
C#CCCCON=C1C[C@@H](O)[C@H](O)[C@H]2[C@@H]3C(=O)N(Cc4ccccc4)C(=O)[C@@H]3CC[C@H]12 | . | . | 11%[14.2 µM] | .
COc1cc(OC)c(NC(=O)NNC(=O)C(=O)NC2CC2)cc1Cl | 0 | . | . | .
CC[n+]1c(/C=C/c2cc([N+](=O)[O-])ccc2O)ccc2ccccc21 | ? | ? | 9%[46.1 µM] | 0%
COc1cc(N)c(Cl)cc1C(=O)OCCCN1CCCCC1 | . | . | . | -16%
OC1(c2ccccc2)CN(c2ccccc2)C2=[N+]1CCS2 (stereo not given) | -62* | -5% | -18% | ?
CC1=NNC(=O)/C1=C\c1cn(-c2ccccc2)nc1-c1cccs1 | -100* | ? | -41% | 10µM*
